{"source": "PubChem BioAssay (NCATS)", "note": "Results filed as inconclusive are left out. Active and inactive are the calls of the source. The call rests on the fitted dose curve; in most records, active means well fitted inhibition curve with a large enough effect; inconclusive means small, poorly fitted or top-dose-only effect; inactive means no such curve, though single readings can be large or run the other way. On the % scale 0 is the no-effect control and ±100 the full control effect."}
{"experiment": "Primary qHTS for small molecule stabilizers of the endoplasmic reticulum resident proteome: Secreted ER Calcium Modulated Protein (SERCaMP) assay (AID 1508630)", "conditions": "SH-SY5Y GLuc-SERCaMP (Gaussia luciferase released on ER calcium loss) secretion, thapsigargin, luminescence; series mostly up to 38.4 µM", "from_the_text": "Assay Provider: Brandon K. Harvey Ph.D.\nNational Institute on Drug Abuse, National Institutes of Health, Baltimore, MD\nEndoplasmic reticulum (ER) dysregulation is associated with human pathologies including neurodegenerative, cardiovascular, muscular, and diabetic conditions. Maintenance of ER calcium is critical for functions of the ER and its depletion can lead to loss of ER resident proteins, in a process termed exodosis. Therapeutic compounds capable of attenuating the redistribution of ER proteins under pathological conditions may slow or stop disease progression. To identify such compounds, we performed a quantitative high-throughput screen (qHTS) using the SERCaMP assay, which monitors secretion of ER resident proteins triggered by calcium depletion.\nSERCaMP was initially developed as a reporter of ER calcium homeostasis using a Gaussia luciferase with a modified signal peptide and carboxy-terminus (GLuc-SERCaMP), modifications that confer secretion of the reporter in response to ER calcium depletion (Henderson et al., 2014). The assay was used to screen 9,501 compounds, including a collection of drugs approved by the FDA (US), EMA (EU), NHI (Japan), and HC (Canada) regulatory agencies (Huang et al., 2011). Since the SERCaMP reporter reflects the exodosis phenomenon (Trychta et al., 2018a), compounds identified in the screen have the potential to prevent exodosis by different mechanisms such as stabilizing ER calcium or augmenting ERS retrieval.\n1. Henderson, M.J., Wires, E.S., Trychta, K.A., Richie, C.T., and Harvey, B.K. (2014). SERCaMP: a carboxy-terminal protein modification that enables monitoring of ER calcium homeostasis. Mol Biol Cell 25, 2828-2839.\n2. Huang, R., Southall, N., Wang, Y., Yasgar, A., Shinn, P., Jadhav, A., Nguyen, D.T., and Austin, C.P. (2011). The NCGC pharmaceutical collection: a comprehensive resource of clinically approved drugs enabling repurposing and chemical genomics. Sci Transl Med 3, 80ps16.\n3. Trychta, K.A., Back, S., Henderson, M.J., and Harvey, B.K. (2018a). KDEL Receptors Are Differentially Regulated to Maintain the ER Proteome under Calcium Deficiency. Cell Rep 25, 1829-1840 e1826.\nSEQUENCE No. (1, 2, 3, etc.); […] (e.g., Cells, Incubation, Reagent, etc.); VALUE and DESCRIPTION.\n1; Reagent; 5 uL; 1000 SH-SY5Y cells per wells\n3; Compound; 23 nL; Control inhibitor / compound library\n5; Reagent; 100 nM; Thapsigargin\n7; Reagent; 1 uL; 0.5x coelenterazine\n8; Detection; Luminescence; ViewLux imaging system\nNOTES (numbers refer to sequence above)\n1; SH-SY5Y human neuroblastoma cells stably expressing GLuc-SERCaMP (SH-SY5Y-GLuc-ASARTDL) cells were seeded in 1,536 well white tissue culture treated plates (Corning, Cat# 7464) in DMEM-high glucose-sodium pyruvate (ThermoFisher Scientific, Cat #10569) supplemented with 10% bovine growth serum (Hyclone), 10 U/ml penicillin (Gibco), 10 ug/ml streptomycin (Gibco), and 20 mM HEPES.\n2; Assay plates were incubated for 5 hour at 37C in a humidified incubator containing 5% CO2.\n3; qHTS libraries (23 nl, final concentrations of 1.53 uM, 7.67 uM, 38.3 uM) or controls (neutral control: DMSO, positive control: dantrolene) were added using a Kalypsis pin-tool Robotic System equipped with 1536 pinheads.\n4; Cells were then incubated for 16 hours at 37C, 5% CO2.\n5; Thapsigargin was added at 100 nM to deplete ER calcium stores.\n6; Cells were incubated for 4 hour (37 °C, 5% CO2)\n7; Gaussia luciferase in the medium was measured by adding 1 ul of 0.5x coelenterazine (final concentration 0.07x) prepared in Gaussia Luciferase Glow Assay Buffer (Pierce), without addition of the Cell Lysis Buffer Reagent.\n8; Luminescence was measured using a ViewLux […] CCD imaging system (Perkin Elmer) equipped with clear filters. […] The same controls were also used for the calculation of the Z' factor, a measure of assay quality control, as previously described (Zhang et al., 1999). […]"}
{"smiles": "NS(=O)(=O)c1cc2c(cc1C(F)(F)F)NCNS2(=O)=O", "outcome": "inactive"}
{"smiles": "O=C(CN1CCNCC1)NC1CCCCC1", "outcome": "inactive"}
{"smiles": "CCN(CC)CCOC(=O)C(c1ccccc1)c1ccccc1", "outcome": "inactive"}
{"smiles": "CCN(CC)CCc1nc(-c2ccccc2)no1", "outcome": "inactive"}
{"smiles": "O=C1CC[C@@H](C(=O)O)N1", "outcome": "inactive"}
{"smiles": "NS(=O)(=O)c1cc(-c2nn[nH]n2)c(NCc2cccs2)cc1Cl", "outcome": "inactive"}
{"smiles": "COc1ccccc1Oc1c(NS(=O)(=O)c2ccc(C(C)(C)C)cc2)nc(-c2ncccn2)nc1OCCO", "outcome": "inactive"}
{"smiles": "C[N+](C)(C)CC(O)CC(=O)[O-]", "note": "(stereo not given)", "outcome": "inactive"}
{"smiles": "O=C(NCC(O)CO)c1c(I)c(C(=O)NCC(O)CO)c(I)c(N(CCO)C(=O)CO)c1I", "note": "(stereo not given)", "outcome": "inactive"}
{"smiles": "CN1CCCN=C1COC(=O)C(O)(c1ccccc1)C1CCCCC1", "note": "(stereo not given)", "outcome": "inactive"}
{"smiles": "O=C(NCCCN1CCOCC1)c1ccc(Cl)cc1", "outcome": "inactive"}
{"smiles": "CNCc1ccccc1", "outcome": "inactive"}
{"smiles": "O=C(/C=C/c1ccc(O)c(O)c1)O[C@@H]1C[C@@](OC(=O)/C=C/c2ccc(O)c(O)c2)(C(=O)O)C[C@@H](O)[C@@H]1O", "outcome": "inactive"}
{"smiles": "CN1C(=O)CC(c2ccccc2)C1=O", "note": "(stereo not given)", "outcome": "inactive"}
{"smiles": "CC(=O)Nc1ccc(OCCOCCOc2ccc(NC(C)=O)cc2)cc1", "outcome": "inactive"}
{"smiles": "Cc1cc(C)c(NC(=O)CN(CC(=O)O)CC(=O)O)c(C)c1Br", "outcome": "inactive"}
{"smiles": "CC(C)(C)NCC(O)COc1cccc2c1CCC(=O)N2", "note": "(stereo not given)", "outcome": "inactive"}
{"smiles": "CCN(CC)S(=O)(=O)c1ccc(C(=O)O)cc1", "outcome": "inactive"}
{"smiles": "CNc1c2c(nn1C)CCCC2", "outcome": "inactive"}
{"smiles": "C[C@@H](N)C(=O)O", "outcome": "inactive"}
{"smiles": "O=C(c1ccccc1)C(O)c1ccccc1", "note": "(stereo not given)", "outcome": "inactive"}
{"smiles": "CC(=O)Nc1ccccc1", "outcome": "inactive"}
{"smiles": "CC[C@H](C)[C@H](N)C(=O)O", "outcome": "inactive"}
{"smiles": "NCc1ccc(S(N)(=O)=O)cc1", "outcome": "inactive"}
{"smiles": "O=C(O)[C@@H]1[C@H]2C[C@H]3c4[nH]c5ccccc5c4CCN3C[C@@H]2CC[C@@H]1O", "outcome": "inactive"}
{"smiles": "CCCCCC(N)=O", "outcome": "inactive"}
{"smiles": "Cc1ccc(S(=O)(=O)NC(=O)NC2CCCCC2)cc1", "outcome": "inactive"}
{"smiles": "CC(C)=CCC/C(C)=C/CO", "outcome": "inactive"}
{"smiles": "CCOC(=O)c1cccnc1", "outcome": "inactive"}
{"smiles": "O=C(Cn1ccnc1[N+](=O)[O-])NCCO", "outcome": "inactive"}
{"smiles": "CCCNC(C)C(=O)Nc1c(C)csc1C(=O)OC", "note": "(stereo not given)", "outcome": "inactive"}
{"smiles": "CC(=O)OCC(=O)[C@@]1(O)CC[C@H]2[C@@H]3CCC4=CC(=O)C=C[C@]4(C)[C@@]3(F)[C@@H](O)C[C@@]21C", "outcome": "inactive"}
{"smiles": "C=CCSCC1Nc2cc(Cl)c(S(N)(=O)=O)cc2S(=O)(=O)N1", "note": "(stereo not given)", "outcome": "inactive"}
{"smiles": "OCCN1C[C@H](O)[C@@H](O)[C@H](O)[C@H]1CO", "outcome": "inactive"}
{"smiles": "CCCCCCCCCCOc1cc2c(=O)c(C(=O)OCC)c[nH]c2cc1OCC", "activity change, negative = inhibition": "2.46% [at 3.88 µM] (inactive)"}
{"smiles": "FC(F)(F)C(Cl)Br", "note": "(stereo not given)", "outcome": "inactive"}
{"smiles": "CN/C(=C\\[N+](=O)[O-])NCCSCc1csc(CN(C)C)n1", "outcome": "inactive"}
{"smiles": "C[C@@H](c1ncncc1F)C(O)(Cn1cncn1)c1ccc(F)cc1F", "note": "(stereo not given in full)", "outcome": "inactive"}
{"smiles": "O=C(O)CCCc1ccccc1", "outcome": "inactive"}
{"smiles": "C[N+](C)(C)CC[N+]1(C)Cc2c(Cl)c(Cl)c(Cl)c(Cl)c2C1", "outcome": "inactive"}
